About 83,000 compounds went through this panel and 20% of them were active in at least one assay; those are over-represented in the sample as a whole.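 The endpoint reported here, percent growth, reads 100 for growth as untreated, 0 for no net growth and -100 for all cells dead.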 Active and inactive are the calls of the source. Rule for the calls: active = growth percent below 10; inactive = the rest.
Legend:
Assay in all cases: NCI-60 one-dose screen, 48 h (100 = growth as untreated, 0 = no growth, -100 = all killed)
Conditions in all cases: 10 µM unless noted
NCI-H23 lung = tested on: NCI-H23 lung
NCI-H226 lung = tested on: NCI-H226 lung
NCI-H322M lung = tested on: NCI-H322M lung
HOP-62 NSCLC = tested on: HOP-62 NSCLC
NCI-H460 lung = tested on: NCI-H460 lung
HOP-92 NSCLC = tested on: HOP-92 NSCLC
A549/ATCC NSCLC = tested on: A549/ATCC NSCLC
786-0 renal = tested on: 786-0 renal
COLO 205 colon = tested on: COLO 205 colon
DU-145 prostate = tested on: DU-145 prostate
K-562 leukemia = tested on: K-562 leukemia
MALME-3M melanoma = tested on: MALME-3M melanoma
MDA-MB-231 breast = tested on: MDA-MB-231 breast
RXF 393 renal = tested on: RXF 393 renal
SF-268 CNS = tested on: SF-268 CNS
SF-295 CNS = tested on: SF-295 CNS
SF-539 CNS = tested on: SF-539 CNS
UACC-257 melanoma = tested on: UACC-257 melanoma
M14 melanoma = tested on: M14 melanoma

Measured: growth

CC(=O)N1N=C(c2ccc(Cl)cc2)CC1c1c(C)nn(-c2ccccc2)c1N(C)Cc1ccccc1 (configuration not stated)
inactive: NCI-H23 lung 78.3% | NCI-H226 lung 67% | NCI-H322M lung 91.4% | HOP-62 NSCLC 74.3% | NCI-H460 lung 79% | HOP-92 NSCLC 55.2% | A549/ATCC NSCLC 53.5% | 786-0 renal 84.7% | COLO 205 colon 74.9% | DU-145 prostate 94.5% | K-562 leukemia 61.9% | MALME-3M melanoma 83.1% | MDA-MB-231 breast 81.1% | RXF 393 renal 72.7% | SF-268 CNS 77.8% | SF-295 CNS 82.7% | SF-539 CNS 93.8% | UACC-257 melanoma 50.4% | M14 melanoma 79.9%

COc1ccc(-c2nc3sc4c(c3c(=O)[nH]2)CCCCCC4)cc1
active: MALME-3M melanoma 8.18%
inactive: NCI-H23 lung 80.7% | NCI-H226 lung 86.5% | NCI-H322M lung 74.4% | HOP-62 NSCLC 36.2% | NCI-H460 lung 33.2% | HOP-92 NSCLC 73.2% | A549/ATCC NSCLC 50.3% | 786-0 renal 80.1% | COLO 205 colon 35.4% | DU-145 prostate 66.6% | K-562 leukemia 17.8% | MDA-MB-231 breast 52.6% | RXF 393 renal 28.4% | SF-268 CNS 48.6% | SF-295 CNS 43.6% | SF-539 CNS 65.1% | UACC-257 melanoma 64% | M14 melanoma 33.7%

N#CC(C#N)C(C#N)C#N
inactive: NCI-H23 lung 97.7% | NCI-H226 lung 99.9% | NCI-H322M lung 103% | HOP-62 NSCLC 90.9% | NCI-H460 lung 105% | HOP-92 NSCLC 102% | A549/ATCC NSCLC 79% | 786-0 renal 101% | COLO 205 colon 99.3% | DU-145 prostate 112% | K-562 leukemia 105% | MALME-3M melanoma 114% | MDA-MB-231 breast 108% | RXF 393 renal 110% | SF-268 CNS 104% | SF-295 CNS 102% | SF-539 CNS 105% | UACC-257 melanoma 85.7% | M14 melanoma 99.7%

C/C(=C\CCc1ccsc1)CC/C=C(\C)CCCN1CCSCC1
inactive: NCI-H23 lung 89.6% | NCI-H226 lung 91.3% | NCI-H322M lung 78.3% | HOP-62 NSCLC 99% | NCI-H460 lung 76.9% | HOP-92 NSCLC 73.3% | A549/ATCC NSCLC 67.5% | 786-0 renal 102% | COLO 205 colon 85.6% | DU-145 prostate 96.6% | K-562 leukemia 61.9% | MALME-3M melanoma 98.4% | MDA-MB-231 breast 85.9% | RXF 393 renal 98.1% | SF-268 CNS 103% | SF-295 CNS 82% | SF-539 CNS 89.9% | UACC-257 melanoma 94.6% | M14 melanoma 96.2%

CCOC(=O)C1=CCC(n2cc(C)c(=O)[nH]c2=O)O1 (configuration not stated)
inactive: NCI-H23 lung 102% | NCI-H226 lung 89.5% | NCI-H322M lung 101% | HOP-62 NSCLC 104% | NCI-H460 lung 114% | HOP-92 NSCLC 65% | A549/ATCC NSCLC 96.7% | 786-0 renal 105% | COLO 205 colon 90.1% | DU-145 prostate 119% | K-562 leukemia 99.4% | MALME-3M melanoma 120% | MDA-MB-231 breast 97.3% | SF-268 CNS 117% | SF-295 CNS 116% | SF-539 CNS 101% | UACC-257 melanoma 96.3% | M14 melanoma 106%
active: RXF 393 renal -5.82%

COc1cc(/C=C/C(=O)c2c(C)n([O-])c3ccccc3[n+]2=O)cc(OC)c1OC
active: HOP-92 NSCLC -0.517%
inactive: NCI-H23 lung 54.9% | NCI-H226 lung 86.5% | NCI-H322M lung 49% | HOP-62 NSCLC 105% | NCI-H460 lung 20.6% | A549/ATCC NSCLC 51.4% | 786-0 renal 65.9% | COLO 205 colon 55.9% | DU-145 prostate 32.6% | K-562 leukemia 21.8% | MALME-3M melanoma 66.2% | MDA-MB-231 breast 78.9% | RXF 393 renal 53.9% | SF-268 CNS 43.6% | SF-295 CNS 46.8% | SF-539 CNS 75.5% | UACC-257 melanoma 54.4% | M14 melanoma 60.2%

OC(c1cc(-c2cccc(Cl)c2)nc2ccccc12)C1CCCCN1 (configuration not stated)
active: NCI-H23 lung 3.63% | NCI-H322M lung -12.3% | HOP-62 NSCLC -67.3% | NCI-H460 lung -47% | HOP-92 NSCLC -17.6% | A549/ATCC NSCLC -90.4% | 786-0 renal -82.6% | COLO 205 colon -85.7% | DU-145 prostate -33.8% | K-562 leukemia -47.2% | MALME-3M melanoma -69.6% | MDA-MB-231 breast -6.36% | RXF 393 renal -46.4% | SF-295 CNS -47.5% | SF-539 CNS -52.9% | UACC-257 melanoma -91.9% | M14 melanoma -81.5%
inactive: NCI-H226 lung 31.2% | SF-268 CNS 21.4%

C(#Cc1ccccc1C#Cc1ccccn1)c1ccc(OCCCCCCOc2ccc(C#Cc3ccccc3C#Cc3ccccn3)cc2)cc1
inactive: NCI-H23 lung 57.3% | NCI-H226 lung 67.3% | NCI-H322M lung 67.8% | HOP-62 NSCLC 38.2% | NCI-H460 lung 19.9% | A549/ATCC NSCLC 25.3% | 786-0 renal 29.3% | COLO 205 colon 120% | DU-145 prostate 76.2% | K-562 leukemia 31.6% | MALME-3M melanoma 99.6% | MDA-MB-231 breast 35.3% | RXF 393 renal 45.6% | SF-268 CNS 88.9% | SF-539 CNS 25.4% | UACC-257 melanoma 34.2% | M14 melanoma 23.4%
active: HOP-92 NSCLC 9.48% | SF-295 CNS -3.2%
